# A number with no mark means an inactive call. Calls follow the shape of the dose curve; as a rule, active = well fitted curve in the direction sought with a large enough effect; inconclusive = small, poorly fitted or top-dose-only effect, or another doubt; inactive = no such curve, though single readings can be large or run the other way.
# Molecular target: alpha-glucosidase (Oryza sativa, rice) (UniProt Q653V4)
# Assay: Counterscreen for Glucocerebrosidase Inhibitors: qHTS Assay for Rice alpha-Glucosidase at pH 5.0 (AID 997);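 also: 0% = full activity with enzyme and -100% = basal without enzyme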
# Details: rice alpha-glucosidase enzyme activity; series mostly up to 76.9 µM; activity change, negative = inhibition: at the top concentration
# Source text: NIH Chemical Genomics Center [NCGC]
# NIH Molecular Libraries Screening Centers Network [MLSCN]
# PI Name: Zheng, Wei [NIH]
# Alpha-glucosidase is responsible for hydrolysis of terminal, non-reducing 1,4-linked alpha-D-glucose residues with release of alpha-D-glucose. It is a lysosomal hydrolase that is required for the degradation of a small percentage (1-3%) of cellular glycogen in human. Deficiency of this enzyme results in glycogen-storage disease type II (GSDII), also referred to as Pompe disease, an autosomal recessive disorder. Structurally normal glycogen is accumulated in lysosomes and cytoplasm in affected patients, primarily in muscle tissues. Excessive glycogen storage within lysosomes may interrupt normal functioning of other organelles and leads to cellular injury. In turn, this leads to enlargement and dysfunction of the entire organ involved (eg, cardiomyopathy and muscle weakness).
# It has reported that the improper folding and trafficking of alpha-glucosidase resulted from the genetic mutations may account for a significant number of Prope patients. […] We optimized this alpha-glucosidase assay in 1536-well plate format for identifying the novel small molecule inhibitors with the structures other than the sugar analogs in order to develop the new pharmacological chaperones.
# NCGC Assay Protocol Summary:
# This is a fluorogenic enzyme assay with 4-methylumbelliferyl-alpha-D-pyranoside as the substrate and rice alpha-glucosidase as the enzyme preparation. Upon the hydrolysis of this fluorogenic substrate, the resulting product, 1. 4-methyllumbelliferone, can be excited at 365 nm and emits at 440 nm which can be detected by a standard fluorescence plate reader. Data were normalized to the controls for basal activity (without enzyme) and 100% activity (with enzyme). In the AC50 values were determined from concentration-response data modeled with the standard Hill equation.
# Assay buffer: 50 mM citric acid, 0.005% Tween-20, pH 5.0. (pH 5.0 is an optimal condition for this enzyme assay)
# 1536-well assay protocol for the human alpha-glucosidase:
# (1) Add 2 ul/well of enzyme (4 nM final)
# (2) Add 23 nL compounds in DMSO solution. The final titration was 0.7 nM to 77 uM.
# (3) Add 1 ul of substrate (400 uM final)
# (4) Incubate at room temperature for 20 min.
# (5) Add 2 ul stop solution (1M NaOH and 1M Glycine mixture, pH 10)
# (6) Detect the assay plate in a ViewLux plate reader (PerkinElmer) with Ex=365 nm and Em=440nm.
# Keywords: Alpha-glucosidase, Prope Disease, pharmacological chaperone, chaperone therapy, high throughput screening, alpha-glucosidase inhibitor, MLSMR, MLSCN, NIH Roadmap, qHTS and NCGC
row,Compound,"activity change, negative = inhibition [%]"
1,Cn1ccnc1,-0.448
2,CCCCCCN(CCCCCC)C(=O)Cc1c(-c2ccc(F)cc2)[nH]c2ccccc12,-16.8
3,CCn1c(=O)[nH]c2cc(Cl)c(Cl)cc21,-1.23
4,CN1CCN(c2nc3cc(C(F)(F)F)ccc3n3cccc23)CC1,-5.65
5,CNC(=O)c1cc2c(cn1)[nH]c1ccccc12,-1.15
6,N=C(N)SCCN,0.332
7,NCCCNCCCCNCCCN,-0.692
8,CCCCCCCC/C=C\CCCCCCCC(=O)NCCc1ccc(O)c(O)c1,-12.2
9,Nc1ccc2c3c(cccc13)C(=O)NC2=O,-6.7
10,Nc1ccc(N2C(=O)c3ccccc3C2=O)c(Cl)c1,-0.484
11,O=C(O)Cc1ccc(O)c(O)c1,-0.576
12,NC(=O)c1ccccc1,2.72
13,CCN(c1nc(N)c(C(=O)N=C(N)N)nc1Cl)C(C)C,-0.77
14,COCc1nc2c([nH]1)c(=O)n(C)c(=O)n2CC(C)C,-1.76
15,CCN1C(=O)C=CC1=O,-2.79
16,COc1ccc(-c2ccc(N)[n+](CCCC(=O)O)n2)cc1,-2.66
17,O=c1[nH]c2cc(Cl)ccc2c(O)c1-c1ccc(Oc2ccccc2)cc1,-3.51
18,N[C@H](C(=O)O)c1cc(O)cc(O)c1,-1.51
19,OC1(c2ccc(Cl)cc2)CCN(Cc2c[nH]c3ccccc23)CC1,-5.33
20,O=C(O)c1cccnc1C(=O)O,-3.5

row,Compound,"activity change, negative = inhibition [%]"
1,O=C(O)Cc1c[nH]c2ccc(O)cc12,-2.62
2,CCCn1c(=O)c2c(ncn2C)n(CCC)c1=O,-1.99
3,C[C@H](O)C(=O)C1=Nc2c(nc(N)[nH]c2=O)NC1,19
4,COc1ccccc1N1CCN(CCN(C(=O)c2ccc(F)cc2)c2ccccn2)CC1,-2.32
5,COc1ccc2c(c1)c(CC(=O)O)c(C)n2Cc1ccc(Cl)cc1,-1.42
6,CCCC(=O)NCCc1c2n(c3ccc(OC)cc13)CCCc1ccccc1-2,-3.71
7,CCCc1c(-c2ccc(O)cc2)nn(-c2ccc(O)cc2)c1-c1ccc(O)cc1,-3.34
8,CC(C)(C)c1cc(/C=C(\C#N)C(N)=S)cc(C(C)(C)C)c1O,-6.34
9,Nc1ncnc2c1ncn2C1CCCC1,-2.81
10,CC(=O)C(C)=O,1.3
11,O=S(=O)(c1cccc2c(Cl)cccc12)N1CCCNCC1,1.3
12,[Li+],1.6
13,CCCn1c(=O)c2[nH]c(-c3ccc(S(=O)(=O)O)cc3)nc2n(CCC)c1=O,31.8
14,Cn1c(=O)c2[nH]c(C3CCCC3)nc2n(C)c1=O,-4.77
15,Cc1cc2c(cc1Cl)N(C(=O)Nc1ccnc3ccccc13)CC2,-2.07
16,C=CC[C@H](N)C(=O)O,0.155
17,CCCOC(=O)c1c(-c2ccccc2)nc(CC)c(C(=O)SCC)c1CCC,-4.47
18,O=c1[nH]c(=O)c2nc3ccccc3nc2[nH]1,-1.01
19,CN(C)S(=O)(=O)c1ccc2c(c1)/C(=C/c1cc3c([nH]1)CCCC3)C(=O)N2,-14.4
20,CC(=O)NNC(=O)N1Cc2ccccc2Oc2ccc(Cl)cc21,2.78

# From PubChem BioAssay (NCATS)
